Tests used:
Assay in all cases: PBM binding z-score (relative to random genomic background probes); higher = stronger binding; sequences stand for … in GC…GCGATTGACAGCGTAGAATGAAGG
[1] = test system: PPARg:RXRa DBDmut IVT, anti-RXR (DBD mutation: RXRa K156A/R161A, NR concentration 270 nM, RXRa partner concentration 90 nM)
Method in brief: (§1)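 Custom Agilent 4×180K protein-binding microarrays carried double-stranded probes. Their 34-nt variable regions held direct-repeat seeds, single-nucleotide variants, half-site ablations and random human genomic background sequences. Arrays were incubated 1 h with ligand-free nuclear receptor dimers in PBS pH 7.4, 2% milk, 0.02% Triton X-100, 1 mM DTT, 0.2 mg/mL BSA and 0.4 mg/ml salmon testes DNA. Antibodies against each partner (one per run) detected binding, and scanned fluorescence was regression-normalized. Binding z-scores use random background probes as reference.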

[2] = test system: PPARg:RXRa IVT, anti-PPARg (NR concentration 270 nM, RXRa partner concentration 90 nM)
Method in brief: as §1

[3] = test system: PPARg DBDmut:RXRa IVT, anti-PPARg (DBD mutation: PPARg1 K132A/R137A, NR concentration 270 nM, RXRa partner concentration 90 nM)
Method in brief: as §1

[4] = test system: PPARg DBDmut IVT, anti-PPARg (DBD mutation: PPARg1 K132A/R137A, NR concentration 270 nM)
Method in brief: as §1

[5] = test system: PPARg homodimer (NR concentration 180 nM)
Method in brief: as §1

[6] = test system: PXR:RXRa (NR concentration 270 nM, RXRa partner concentration 90 nM)
Method in brief: as §1

[7] = test system: PXR homodimer (NR concentration 270 nM)
Method in brief: as §1

[8] = test system: RARa:RXR (NR concentration 270 nM, RXRa partner concentration 90 nM)
Method in brief: as §1

[9] = test system: RARa homodimer (NR concentration 270 nM)
Method in brief: as §1

[10] = test system: RARb:RXRa (NR concentration 270 nM, RXRa partner concentration 90 nM)
Method in brief: as §1

Row | Sequence | PBM binding z-score [1] | PBM binding z-score [2] | PBM binding z-score [3] | PBM binding z-score [4] | PBM binding z-score [5] | PBM binding z-score [6] | PBM binding z-score [7] | PBM binding z-score [8] | PBM binding z-score [9] | PBM binding z-score [10]
1 | TGAATGAGGTTATAAGATTAGGGAACGTTGCAAA | 1.08 | 1.82 | 0.868 | 0.168 | 0.438 | 0.788 | 0.176 | 1.31 | 0.154 | 1.15
2 | CGTCCAAGGTCAAGGTCGGTGAAAGAGACTCGAA | 3.16 | 4.02 | -0.058 | -0.563 | 2.86 | 4.31 | 0.887 | 5.05 | 0.962 | 5.34
3 | CCAGACAGGTGACAAGGTAACTCAGCCTCGATTA | 1.41 | 1.61 | -0.344 | -0.0688 | 0.918 | -0.151 | -0.207 | 0.278 | 0.367 | 0.783
4 | CCTAGTTGGTTAAGGTCACACACGCTATAGGTAC | 1.64 | 2.5 | 1.48 | 1.66 | 3.91 | 4.46 | 4.13 | 4.85 | 2.51 | 4.24
5 | CGAGCTAGGTCATCCAGGACAGTGAATACATTGA | 3.44 | 3.06 | 0.0496 | -0.51 | 1.51 | 1.88 | 0.935 | 2.15 | 0.298 | 3.85
6 | CCTGCTAGGTCAATGGTCTGCTAAAGCAGCTCGC | 4.23 | 3.5 | -0.516 | -0.86 | 1.16 | 0.731 | -0.482 | 1.36 | -0.721 | 3.78
7 | ATATGTAGGTTACATCCGGGTCAGTCAGGCTATG | 7.52 | 7.34 | 2.22 | 1.82 | 1.39 | 2.01 | 0.364 | 2.42 | 0.784 | 1.96
8 | TCCGCTAGGTCAGTTGGTCAGCTAACGAGCTGCC | 2.32 | 2.55 | -0.0326 | -0.848 | 0.175 | 0.233 | -0.744 | 0.687 | -0.7 | 3.44
9 | TCAGACAGCTGAAGGTAACTCAGGTACGCAGTCG | 1.6 | -0.656 | -0.951 | -0.614 | -1.05 | 0.139 | -0.874 | 0.392 | -0.741 | -0.0591
10 | TTATATAGGTAAAGGTGAAAGTCGAACGATATGA | 5.88 | 6.52 | 3.04 | 2.82 | 2.08 | 0.997 | 0.227 | 1.74 | 0.54 | 1.88
11 | GTAGCAAGGTGAATAGGTCGTTGATGAGTAGGCG | 1.19 | 1.9 | -0.625 | -1.04 | 0.211 | 0.451 | -0.13 | 1.08 | -0.0167 | 1.74
12 | CAGCCTAGGTCAGGGTCAGTATAGGAGGAACGTT | 1.2 | 2.57 | 0.511 | -0.598 | 1.63 | 2.38 | 0.127 | 3.04 | 0.15 | 4.31
13 | GCATATAGGTAATACGAGGTGAAAGTCCGATTGT | 4.42 | 3.44 | 0.607 | 1.33 | 0.669 | 0.96 | 0.299 | 1.27 | 0.304 | 0.336
14 | GCTCGGAGTACAAGGTCAGAGCTTTGTCCGTAGA | 0.542 | 0.648 | -1.36 | -1.01 | 1.73 | 1.67 | -0.101 | 2.14 | -0.729 | 3.07
15 | CCTTGCAGGCCAATCTGGGTCACTCAAGGCTTGA | 4.87 | 5.67 | 0.0467 | -0.339 | 0.973 | 1.02 | -0.543 | 1.59 | -0.229 | 1.53
16 | ACTAGTTGGTCAGCGGAGGTCACACACAATTCGG | 1.63 | 2.75 | 1.36 | 0.469 | 3.06 | 4.99 | 1.8 | 4.46 | 1.6 | 3.59
17 | TCATATAGGTAAATGCTAGGTGAAAGCCCGATCT | 3.61 | 2.73 | 0.828 | 0.941 | 0.598 | 0.505 | -0.0207 | 1.05 | 0.798 | 0.444
18 | AGTAGTTGGTCAGCTGAGGTCACACACAATTCGG | 1.18 | 2.65 | 0.554 | 0.308 | 3.34 | 5.41 | 2.54 | 4.6 | 1.53 | 3.63
19 | ATCTCTAGGTAAAGATAGTTCAGTGATTGCAAAT | 2.16 | 1.82 | 0.778 | 1.85 | 1.19 | 1.38 | 0.822 | 0.722 | 1.29 | 0.865
20 | CGTCCAAGGTCATAGGAGGACAGTGAAGACAGAT | 2.87 | 3.57 | 0.568 | 0.524 | 3.01 | 5.67 | 1.55 | 4.89 | 1.62 | 4.98
21 | TCATATAGGGAAAGGTGAAAGTCGAACGATATGA | 2.4 | 2.31 | 0.712 | 0.709 | 0.702 | 0.972 | 0.00313 | 1.74 | 0.496 | 1.78
22 | ATAATGAGGTTATACGTAGATCAGGGAAGAAAGT | 4.24 | 2.58 | 2.03 | 2.05 | 0.998 | 1.7 | 0.97 | 2.12 | 1.63 | 1.75
23 | CCAGACAGTTGAAAGGTAACTCAGTCTGGTACGC | 0.0148 | 0.0044 | -0.176 | -0.589 | 0.762 | 0.219 | 0.144 | 0.485 | 0.568 | 0.56
24 | AGTTAAAGTTCACTAGGTAACGTAAGATTCAGCT | 2.6 | 4.69 | 1.44 | 1.19 | 2.19 | 3.54 | 2.11 | 2.66 | 1.6 | 4.51

From the supplement of paper PMC6555819
